AmpC det inh = inhibitors of E. coli AmpC beta-lactamase with detergent; P00811; purified AmpC, nitrocefin hydrolysis with detergent; Potency, µM (top dose mostly 28.7 µM); actives 0.09% (n = 71,000); AID 584; active means well fitted curve in the direction sought with a large enough effect; inconclusive means small, poorly fitted or top-dose-only effect
Target sequence (P00811 whole entry, looked up): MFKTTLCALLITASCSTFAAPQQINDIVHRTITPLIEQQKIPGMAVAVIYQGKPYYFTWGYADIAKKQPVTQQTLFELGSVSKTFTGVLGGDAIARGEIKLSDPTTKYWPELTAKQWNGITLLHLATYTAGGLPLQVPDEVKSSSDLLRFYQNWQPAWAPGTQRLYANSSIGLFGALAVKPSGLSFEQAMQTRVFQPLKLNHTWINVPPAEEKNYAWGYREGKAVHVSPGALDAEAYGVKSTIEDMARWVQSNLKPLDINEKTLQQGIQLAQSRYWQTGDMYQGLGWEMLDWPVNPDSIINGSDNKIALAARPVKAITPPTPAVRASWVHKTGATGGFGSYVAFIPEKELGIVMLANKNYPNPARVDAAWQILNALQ
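E. coli AmpC (5.3 nM) in 20 mM phosphate pH 7.0 with 0.01% Triton X-100, preincubated 15 min RT with compound; nitrocefin (2 uL of 800 uM stock) hydrolysis followed by 480 nm absorbance every 20 s over 4 min.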
Anthrax LT inh = anthrax lethal toxin internalization inhibition | Cells, anthrax lethal toxin internalization, FRET ratio (460/530) | Potency, µM (highest dose often 40 µM), usual class: inhibitors | actives 0.67% (n = 70,000) | AID 912; further: nearly all actives have a fitted effect of over 50% in size
AmpC inh no det = inhibitors of E. coli AmpC beta-lactamase without detergent. P00811. AmpC nitrocefin hydrolysis, absorbance 480 nm, no detergent. actives 1.8% (n = 71,000). Potency, µM (highest dose often 28.7 µM)
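AmpC in 20 mM phosphate buffer pH 7.0 was preincubated 15 min at room temperature with compounds. Nitrocefin (800 uM stock) was then added and hydrolysis followed at 480 nm every 20 s for 4 min.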
Prx2 Sm inh = inhibitors of Schistosoma mansoni peroxiredoxin 2; Potency, µM; S. mansoni Prx2 activity coupled to TGR/GSH (TGR is thioredoxin glutathione reductase), NADPH fluorescence loss, qHTS; actives 0.07% (n = 65,000)
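Enzyme mix: 100 uM NADPH, 25 nM TGR, 700 uM GSH, 50 nM Prx2 in 100 mM phosphate pH 7.4, 10 mM EDTA, 0.01% Tween-20. 15 min RT with compound; NADPH/GSH added, H2O2 starts reaction; NADPH fluorescence read 8 min.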
Large screens that a line does not name were inactive; [ ] = another dose, or the depositor's remark. This is a sample that favours compounds with a hit; in the whole collection about 2.4% have one here. Unless noted, the call rests on the fitted dose curve.

COc1ccccc1CNc1nc(-c2ccc3c(c2)OCO3)nc2ccccc12	Anthrax LT inh 12.6µM, AmpC inh no det inconclusive
Oc1c(Cl)c(Cl)c(Cl)c(Cl)c1Cl (tested in a mixture with another compound)	none
c1ccc(C(CN2CCOCC2)c2ccccc2)cc1	none
COc1ccc(CCN2C(=O)CCC2(C)C(=O)NCc2cccnc2)cc1OC (centres undefined)	none
COc1cc(OC)c(C2=NOC(C(=O)Nc3cc(C)nn3-c3ccccc3)C2)cc1Cl (centres undefined)	Anthrax LT inh inconclusive
O=C(CSc1nnc(COc2ccc(Cl)cc2)o1)N1CCN(c2ccccc2)CC1	Anthrax LT inh inconclusive
COc1ccc(OC)c(NC(=O)Nc2nnc(N3CCC(C)CC3)s2)c1	Anthrax LT inh inconclusive, AmpC inh no det 4µM[single pt active]
CNc1ncnc2ccc(-c3ccccc3OC)cc12	Anthrax LT inh inconclusive
NC(=O)c1cn(-c2ccccc2)nc1-c1cccnc1	none
CN(C)c1cccc(C(=O)Nc2cccc(F)c2)c1	none (no result: Anthrax LT inh)
COc1ccccc1C(c1nnnn1CCc1ccccc1)N1CCN(c2ccccc2)CC1 (centres undefined)	Anthrax LT inh 7.9µM
CCCC[C@]1(C2CCCC2)Cc2cc(OCC(=O)O)c(Cl)c(Cl)c2C1=O	none
O=c1cnc2cnc(N3CCNCC3)nc2n1C1CC1	none
Cc1cc(NS(=O)(=O)c2ccc(NC(=O)COc3ccccc3C(C)C)cc2)no1	AmpC inh no det 4µM[single pt active]
CCOC(=O)C1Cn2c(nc3c(c2=O)C2(CCCC2)Cc2ccccc2-3)S1 (centres undefined)	Anthrax LT inh inconclusive (no result: Prx2 Sm inh)
C[C@@H](CN1CCC(Cc2ccccc2)CC1)[C@H](O)c1ccc(O)cc1	none
O=C(NCCN1CCOCC1)N1CCOCC1	none
COc1ccc(S(=O)(=O)n2nc(OC(=O)c3ccc(C)cc3)cc2N)cc1	AmpC inh no det 13µM
COc1ccc2nc(NC(=O)C3CCCN(S(=O)(=O)c4c(C)noc4C)C3)sc2c1 (centres undefined)	Anthrax LT inh inconclusive, AmpC inh no det 4µM[single pt active]
Cc1cccc(OCC(O)CN2C(C)(C)CC(O)CC2(C)C)c1C (centres undefined)	none
Nc1nc2n(n1)C(c1c(F)cccc1Cl)CC(c1ccc(F)cc1)N2 (centres undefined)	AmpC inh no det 4µM[single pt active]
CC(=O)OCC1=C(C(=O)O)N2C(=O)[C@@H](N)[C@@H]2SC1	AmpC det inh inconclusive, AmpC inh no det 5µM
C=C1c2cccc(O)c2C(O)=C2C(=O)[C@@]3(O)C(O)=C(C(N)=O)C(=O)[C@@H](N(C)C)[C@@H]3[C@@H](O)[C@H]12	AmpC inh no det inconclusive
O=C(c1ccco1)N1CCC2(CC1)CN(c1ccccc1)C2	none
COc1ccccc1N(C(C)=O)C1SC(=O)N(c2ccccc2)C1=O (centres undefined)	none
Cc1cc2ccccc2n1CCNC(=O)C(C)C	none
CC=O	none (no result: Prx2 Sm inh)
O=C(O)[C@H]1[C@H](C(=O)O)[C@H]2CC[C@@H]1O2	none
O=[N+]([O-])c1ccc(S(=O)(=O)Cc2ccccc2)c2nonc12	none (no result: Prx2 Sm inh)
O=C(NC1CCCCC1)N1CCC(n2c(=O)[nH]c3ccccc32)CC1	AmpC inh no det 3.16µM[single pt active]
CC(=O)c1ccc(OCC(O)CN2CCN(Cc3ccc4c(c3)OCO4)CC2)cc1 (centres undefined)	AmpC inh no det 3.98µM[single pt active]
CN1CCc2c(sc3c2C(=O)NC(c2cccc(OC(=O)c4cccs4)c2)N3)C1 (centres undefined)	Anthrax LT inh inconclusive, AmpC inh no det 3.2µM[single pt active]
COc1ccc(N2CCN(C(=O)c3cc4c(-c5ccc(Cl)cc5)nn(C)c4s3)CC2)cc1	Anthrax LT inh inconclusive, AmpC inh no det 4µM[single pt active]
CCC(=O)CC(NC(=O)OC)c1ccccc1 (centres undefined)	none (no result: AmpC det inh, AmpC inh no det, Prx2 Sm inh)
CC[C@H](C)N(C)C(=O)c1cc2ccccc2c(-c2ccccc2Cl)n1	none
CC(=O)Oc1ccc(C(c2ccc(OC(C)=O)cc2)c2ccccn2)cc1	Anthrax LT inh 0.16µM
COc1ccc2cc3cc(C(=O)Nc4ccc5c(c4)OCCO5)oc3nc2c1	Anthrax LT inh 1µM
COc1ccccc1Cc1nc(-c2ccc(Br)o2)no1	Anthrax LT inh inconclusive, AmpC inh no det 4µM[single pt active]
O=C(NC1CCCc2ccccc21)C1CCN(c2c(N3CCCC3)c(=O)c2=O)CC1 (centres undefined)	AmpC inh no det 4µM[single pt active]
COc1cccc(-c2nc(NCc3ccccc3OC)c3ccccc3n2)c1	Anthrax LT inh 12.6µM
CCOC(=O)CNc1c(N2CCN(c3ccccn3)CC2)c(=O)c1=O	AmpC inh no det 4µM[single pt active]
Cc1cccc(-c2nc(CS(=O)CC(=O)NC3CCCC3)c(C)o2)c1 (centres undefined)	AmpC inh no det 4µM[single pt active]
C=CCC1(O)C=CCC2C3C4C(OC(C)(C)C)C2C1C34 (centres undefined)	none (no result: AmpC det inh, AmpC inh no det, Prx2 Sm inh)
COCCCNC(=O)c1ccc(CS(=O)(=O)c2ccc(OC)cc2)o1	AmpC inh no det 4µM[single pt active]
COc1nc(-c2ccccc2)cc(-c2ccc(OC)c(OC)c2)n1	Anthrax LT inh 13µM (no result: Prx2 Sm inh)
O=c1cnc2cnc(N3CCOCC3)nc2n1C[C@H]1CCCO1	none
CC(C)(C)c1ccc(OCC(=O)O)c(Cl)c1	none
C[N+](C)(C)CCC(=O)c1cccc2ccccc12	Anthrax LT inh 25µM
O=C(Nc1ccc([N+](=O)[O-])cc1Cl)c1cc(Cl)ccc1O	Anthrax LT inh 0.25µM
O=C(O)[C@H]1[O][Sb][O][C@@H](C(=O)O)C1O (some centres undefined)	none
Cc1cccc2c1Oc1ccccc1[C@@H]2NC(=O)c1ccc([N+](=O)[O-])cc1	none
c1ccc([C@H]2NCCc3c2[nH]c2ccccc32)cc1	none (no result: AmpC det inh, AmpC inh no det, Prx2 Sm inh)
CC1CCN(c2c(NCc3ccc(C(=O)NCC4COc5ccccc5O4)cc3)c(=O)c2=O)CC1 (centres undefined)	AmpC inh no det 4µM[single pt active]
O=C1c2cccc([N+](=O)[O-])c2C(=O)N1c1ncn[nH]1	none
COc1cccc(C(c2nnnn2CCc2ccccc2)N2CCN(c3ccccc3)CC2)c1OC (centres undefined)	Anthrax LT inh inconclusive
NC(=O)c1ccsc1NC(=O)COC(=O)c1ccccc1NCc1ccco1	Anthrax LT inh inconclusive, AmpC inh no det 5µM
NS(=O)(=O)c1ccc(NC(=O)CCC2CCCCC2)cc1	AmpC inh no det 7.94µM (no result: Prx2 Sm inh)
CCN1CCN(CCC(=O)Nc2ccccc2OC)CC1	none
CCc1nnc(NC(=O)CSc2nnc(COc3ccccc3C)o2)s1	AmpC inh no det 13µM[single pt active]
Cc1cc(C)n(-c2nc3ccccc3nc2N2CCN(S(=O)(=O)c3ccc(F)c(C)c3)CC2)n1	none
COc1ccc2nc3c(cc2c1)Cc1ccccc1-3	Anthrax LT inh inconclusive, AmpC inh no det inconclusive
COc1cccc(-c2ccc3ncnc(NCc4ccccc4OC)c3c2)c1	AmpC det inh 12.6µM, Anthrax LT inh 3.98µM, AmpC inh no det 1.26µM
COc1cccc(-c2cc(NCc3ccccc3)ncn2)c1	AmpC det inh 7.94µM, AmpC inh no det 5.01µM
CCc1ccc(NC2=NCC(=O)N2Cc2ccc3c(c2)OCO3)cc1	Anthrax LT inh 10µM
Cc1ccc(-n2nnc3ccccc3c2=O)cc1C	Anthrax LT inh 13µM (no result: Prx2 Sm inh)
Cc1ccc(C)c(-n2c(Cc3cc(=O)[nH]c(=O)[nH]3)nnc2SC(C)C)c1	AmpC inh no det 4µM[single pt active]
